From the supplement of paper PMC10849652 come the findings set out here.

What all share (assay): log2 fold change, soluble protein after heating vs DMSO (PISA); higher = thermal stabilisation; K562 cells, 10 uM, 30 min; active = over 0.2 and 3.5 SD of the protein, either way, in both replicates (recomputed)
Compound in one test: Cc1ccc(NC(=O)c2ccc(CN3CC[C@H](N(C)C)C3)c(C(F)(F)F)c2)cc1Nc1nccc(-c2cncnc2)n1 [bafetinib]
In short, it runs like this:
(§1)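 For each measurement, 10 μM compound was applied for 30 min to K562 cells at 2×10^6 cells/mL. Aliquots were heated for 3 min across 48°C-58°C, pooled, and extracted in PBS with 0.5% NP-40 at 4°C; the supernatant after 21,000xg for 90 min was soluble protein. This was quantified by TMTpro 16plex LC-MS/MS with channel sums equalised, and thermal stability was reported relative to control samples from duplicates, on a log2 fold-change scale.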

Compound in test [1]: Cc1cccc(CC(=O)N2CCc3c2ccc(-c2cn(C)c4ncnc(N)c24)c3F)n1
The method in brief: as §1

Compound in the next test: Cc1cn(-c2cc(NC(=O)c3ccc(C)c(Nc4nccc(-c5cccnc5)n4)c3)cc(C(F)(F)F)c2)cn1 [nilotinib]
In short, it runs like this:
as §1

Compound in test [2]: Cc1nc(Nc2n[nH]c3c2CN(C(=O)N[C@H](CN(C)C)c2ccccc2)C3(C)C)c2sccc2n1
In short, it runs like this: as §1

Compound in a further test: Cc1nc(Nc2ncc(C(=O)Nc3c(C)cccc3Cl)s2)cc(N2CCN(CCO)CC2)n1 [dasatinib]
In short, it runs like this:
as §1

Compound in test [3]: Cc1ncc(-c2ccnc(Nc3ccc(S(C)(=O)=O)cc3)n2)n1C(C)C
The method in brief: as §1

Compound in test [4]: Cn1cc(-c2ccc3c(c2)CCN3C(=O)Cc2cccc(C(F)(F)F)c2)c2c(N)ncnc21
In short, it runs like this: as §1

Compound in test [5]: Cn1cc(-c2ccc3nnc(C(F)(F)c4ccc5ncccc5c4)n3n2)cn1
The method in brief:
as §1

Compound in the next test: Cn1cncc1[C@@](N)(c1ccc(Cl)cc1)c1ccc2c(c1)c(-c1cccc(Cl)c1)cc(=O)n2C [tipifarnib]
The method in brief:
as §1

Compound in the next test: FC(F)(F)c1ccc(/C=C/c2nc(COc3ccc(CCCCn4ccnn4)cc3)co2)cc1 [mubritinib]
The method in brief: as §1

Targets with a hit are over-represented here; the source holds about 7,900 in all. About 0.6% of all pairs of compound and target were hits. Unmarked numbers belong to inactive results.

Sequence of UniProt O15400 (O15400 whole entry, looked up): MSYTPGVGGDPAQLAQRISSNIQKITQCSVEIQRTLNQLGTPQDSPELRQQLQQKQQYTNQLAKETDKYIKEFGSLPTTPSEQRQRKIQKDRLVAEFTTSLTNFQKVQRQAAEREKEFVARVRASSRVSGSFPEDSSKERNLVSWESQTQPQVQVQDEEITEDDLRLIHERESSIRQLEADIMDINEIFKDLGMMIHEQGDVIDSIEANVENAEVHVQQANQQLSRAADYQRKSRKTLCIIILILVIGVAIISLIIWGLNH
Sequence of UniProt Q92581 (Q92581 whole entry, looked up): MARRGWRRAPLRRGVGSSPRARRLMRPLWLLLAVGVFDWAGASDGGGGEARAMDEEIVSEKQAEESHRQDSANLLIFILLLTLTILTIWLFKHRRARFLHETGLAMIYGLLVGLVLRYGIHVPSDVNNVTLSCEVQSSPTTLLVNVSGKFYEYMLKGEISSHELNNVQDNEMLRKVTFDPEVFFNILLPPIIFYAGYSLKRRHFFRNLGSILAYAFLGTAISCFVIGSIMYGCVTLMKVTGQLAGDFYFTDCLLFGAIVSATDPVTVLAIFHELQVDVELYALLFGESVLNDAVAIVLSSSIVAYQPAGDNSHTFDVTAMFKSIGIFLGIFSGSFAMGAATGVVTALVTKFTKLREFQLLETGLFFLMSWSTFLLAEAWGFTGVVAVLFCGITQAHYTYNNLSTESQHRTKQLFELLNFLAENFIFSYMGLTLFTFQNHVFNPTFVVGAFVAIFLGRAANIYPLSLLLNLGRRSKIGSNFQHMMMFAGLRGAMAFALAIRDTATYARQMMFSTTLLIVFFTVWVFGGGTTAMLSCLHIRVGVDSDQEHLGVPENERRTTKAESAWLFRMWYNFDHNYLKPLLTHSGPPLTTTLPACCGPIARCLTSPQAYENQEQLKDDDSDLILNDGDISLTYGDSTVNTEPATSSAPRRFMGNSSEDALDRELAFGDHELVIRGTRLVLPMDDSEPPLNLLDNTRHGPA
Sequence of UniProt P08579 (P08579 whole entry, looked up): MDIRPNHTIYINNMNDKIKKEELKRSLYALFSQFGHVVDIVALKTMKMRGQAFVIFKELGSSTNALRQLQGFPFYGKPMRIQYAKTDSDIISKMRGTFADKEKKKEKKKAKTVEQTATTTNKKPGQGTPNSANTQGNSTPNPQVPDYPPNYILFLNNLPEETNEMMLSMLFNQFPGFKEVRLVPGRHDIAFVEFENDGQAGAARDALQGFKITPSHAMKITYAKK
Sequence of UniProt Q9BTW9 (Q9BTW9 whole entry, looked up): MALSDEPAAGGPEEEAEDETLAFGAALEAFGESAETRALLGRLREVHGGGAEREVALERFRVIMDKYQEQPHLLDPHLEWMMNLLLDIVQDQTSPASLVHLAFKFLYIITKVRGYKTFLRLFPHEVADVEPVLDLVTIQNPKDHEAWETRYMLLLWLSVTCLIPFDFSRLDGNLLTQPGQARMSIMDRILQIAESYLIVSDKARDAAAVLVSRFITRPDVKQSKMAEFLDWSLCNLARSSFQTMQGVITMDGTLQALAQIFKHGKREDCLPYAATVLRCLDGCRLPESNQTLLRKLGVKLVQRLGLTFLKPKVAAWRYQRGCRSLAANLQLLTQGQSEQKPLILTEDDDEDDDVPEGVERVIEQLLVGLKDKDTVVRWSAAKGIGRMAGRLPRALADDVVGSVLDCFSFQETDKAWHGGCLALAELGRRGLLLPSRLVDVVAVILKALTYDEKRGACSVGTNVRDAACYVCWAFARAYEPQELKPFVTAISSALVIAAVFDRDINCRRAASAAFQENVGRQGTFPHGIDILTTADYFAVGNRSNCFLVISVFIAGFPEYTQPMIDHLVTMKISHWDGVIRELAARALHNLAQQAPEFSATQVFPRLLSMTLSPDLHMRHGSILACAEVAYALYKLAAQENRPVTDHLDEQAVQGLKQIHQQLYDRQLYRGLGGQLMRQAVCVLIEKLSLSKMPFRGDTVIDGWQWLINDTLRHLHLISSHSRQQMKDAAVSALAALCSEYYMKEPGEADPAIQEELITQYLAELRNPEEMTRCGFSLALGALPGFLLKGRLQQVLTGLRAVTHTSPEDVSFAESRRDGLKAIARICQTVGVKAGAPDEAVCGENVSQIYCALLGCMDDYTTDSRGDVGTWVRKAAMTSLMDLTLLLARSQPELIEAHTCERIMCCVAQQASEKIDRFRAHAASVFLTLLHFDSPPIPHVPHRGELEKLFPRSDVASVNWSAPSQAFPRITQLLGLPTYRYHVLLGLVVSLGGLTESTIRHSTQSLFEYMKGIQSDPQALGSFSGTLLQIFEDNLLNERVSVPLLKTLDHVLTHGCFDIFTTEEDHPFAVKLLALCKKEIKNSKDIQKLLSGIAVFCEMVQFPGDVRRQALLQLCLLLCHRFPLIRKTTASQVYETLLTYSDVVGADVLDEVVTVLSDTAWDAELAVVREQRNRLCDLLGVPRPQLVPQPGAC
Sequence of UniProt P02786 (P02786 whole entry, looked up): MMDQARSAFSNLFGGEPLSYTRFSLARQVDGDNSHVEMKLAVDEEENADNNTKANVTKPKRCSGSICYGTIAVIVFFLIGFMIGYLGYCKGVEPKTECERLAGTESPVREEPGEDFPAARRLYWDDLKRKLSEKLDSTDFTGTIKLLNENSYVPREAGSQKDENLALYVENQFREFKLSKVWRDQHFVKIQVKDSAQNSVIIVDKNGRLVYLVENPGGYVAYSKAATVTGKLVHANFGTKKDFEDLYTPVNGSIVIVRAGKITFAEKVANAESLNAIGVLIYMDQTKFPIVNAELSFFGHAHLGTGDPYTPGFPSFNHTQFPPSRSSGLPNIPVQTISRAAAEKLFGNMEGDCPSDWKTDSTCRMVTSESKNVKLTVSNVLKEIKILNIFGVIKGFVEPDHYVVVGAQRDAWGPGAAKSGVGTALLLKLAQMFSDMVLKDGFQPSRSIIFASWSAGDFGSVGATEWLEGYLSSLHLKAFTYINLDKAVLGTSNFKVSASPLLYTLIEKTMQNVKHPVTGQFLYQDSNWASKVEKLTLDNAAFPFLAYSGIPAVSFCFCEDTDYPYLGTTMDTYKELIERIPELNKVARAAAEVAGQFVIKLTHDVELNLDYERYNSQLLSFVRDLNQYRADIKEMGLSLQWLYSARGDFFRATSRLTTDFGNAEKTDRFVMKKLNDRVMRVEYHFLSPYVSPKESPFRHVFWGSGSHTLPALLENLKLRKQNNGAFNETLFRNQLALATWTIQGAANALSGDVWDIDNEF
Sequence of UniProt Q9BSF4 (Q9BSF4 whole entry, looked up): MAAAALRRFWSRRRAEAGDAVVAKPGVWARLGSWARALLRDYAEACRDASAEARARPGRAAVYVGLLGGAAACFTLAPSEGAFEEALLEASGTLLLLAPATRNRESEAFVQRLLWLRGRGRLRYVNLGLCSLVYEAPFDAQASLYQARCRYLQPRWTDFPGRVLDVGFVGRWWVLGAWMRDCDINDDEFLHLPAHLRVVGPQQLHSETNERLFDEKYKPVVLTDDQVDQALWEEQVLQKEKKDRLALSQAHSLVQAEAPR
Sequence of UniProt P51571 (P51571 whole entry, looked up): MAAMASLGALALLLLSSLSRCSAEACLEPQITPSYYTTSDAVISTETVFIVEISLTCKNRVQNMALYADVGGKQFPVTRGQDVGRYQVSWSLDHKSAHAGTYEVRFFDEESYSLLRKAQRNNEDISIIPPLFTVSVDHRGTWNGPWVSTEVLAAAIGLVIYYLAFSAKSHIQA
Sequence of UniProt Q92544 (Q92544 whole entry, looked up): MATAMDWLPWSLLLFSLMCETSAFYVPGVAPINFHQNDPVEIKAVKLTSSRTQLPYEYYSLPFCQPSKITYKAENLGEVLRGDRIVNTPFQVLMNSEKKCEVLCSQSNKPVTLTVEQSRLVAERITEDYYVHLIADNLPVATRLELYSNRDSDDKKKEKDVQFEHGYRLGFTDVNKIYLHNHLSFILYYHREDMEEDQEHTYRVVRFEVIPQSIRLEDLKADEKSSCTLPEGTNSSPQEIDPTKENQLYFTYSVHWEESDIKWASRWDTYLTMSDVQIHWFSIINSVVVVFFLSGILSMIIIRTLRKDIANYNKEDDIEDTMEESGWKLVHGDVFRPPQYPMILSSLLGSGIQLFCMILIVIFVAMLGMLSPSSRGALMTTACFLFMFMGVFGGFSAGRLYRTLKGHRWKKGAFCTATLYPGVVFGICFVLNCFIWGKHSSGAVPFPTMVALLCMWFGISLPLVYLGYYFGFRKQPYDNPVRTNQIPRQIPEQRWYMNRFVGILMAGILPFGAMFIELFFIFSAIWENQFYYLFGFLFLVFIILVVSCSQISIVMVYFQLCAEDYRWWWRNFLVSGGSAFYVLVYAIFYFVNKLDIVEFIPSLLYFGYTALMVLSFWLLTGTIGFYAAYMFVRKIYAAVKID
Sequence of UniProt P42229 (P42229 whole entry, looked up): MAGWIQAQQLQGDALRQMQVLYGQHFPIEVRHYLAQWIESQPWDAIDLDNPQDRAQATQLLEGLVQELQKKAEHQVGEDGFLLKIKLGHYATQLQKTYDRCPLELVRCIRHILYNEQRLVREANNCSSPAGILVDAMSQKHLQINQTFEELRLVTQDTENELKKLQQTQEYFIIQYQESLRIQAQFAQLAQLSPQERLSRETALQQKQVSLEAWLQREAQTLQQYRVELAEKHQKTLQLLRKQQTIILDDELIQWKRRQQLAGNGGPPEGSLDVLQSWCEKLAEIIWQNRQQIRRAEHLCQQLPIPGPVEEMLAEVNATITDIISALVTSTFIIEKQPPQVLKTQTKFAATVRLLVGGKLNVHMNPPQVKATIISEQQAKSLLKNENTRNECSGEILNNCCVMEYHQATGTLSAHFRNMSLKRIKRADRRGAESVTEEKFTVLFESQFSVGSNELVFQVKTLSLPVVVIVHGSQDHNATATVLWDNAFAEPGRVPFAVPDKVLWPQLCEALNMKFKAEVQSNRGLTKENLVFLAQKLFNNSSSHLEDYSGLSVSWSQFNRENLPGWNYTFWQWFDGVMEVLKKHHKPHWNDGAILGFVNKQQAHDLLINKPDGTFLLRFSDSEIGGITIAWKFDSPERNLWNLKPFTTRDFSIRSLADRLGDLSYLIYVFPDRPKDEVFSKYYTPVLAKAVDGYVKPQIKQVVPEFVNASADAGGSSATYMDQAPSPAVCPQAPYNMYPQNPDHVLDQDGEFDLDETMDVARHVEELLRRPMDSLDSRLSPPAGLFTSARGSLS

Take STAT5A (UniProt P42229): the log2 fold change with bafetinib is 0.034; in test [1], 0.208; in the test with nilotinib it was -0.112; in test [2], -0.338 (active); with dasatinib, -0.191; in test [3] it was -0.051. The log2 fold change in test [4] is 0; in [5], 0.104; in the test with tipifarnib it was -0.107; in the test with mubritinib, 0.371 (active).
Regarding SSR4 (UniProt P51571), the log2 fold change in the test with bafetinib is -0.011; in test [1] it was -0.057; with nilotinib, -0.001; in test [2] it was 0.021; with dasatinib, -0.028; in test [3], -0.005. Moreover, the log2 fold change is 0.067 in [4], 0.026 in test [5], -0.063 with tipifarnib and 0.003 with mubritinib.
With STX7 (UniProt O15400), the log2 fold change with bafetinib was -0.06; in [1] it was -0.135; with nilotinib, 0.009; in test [2], 0.013; with dasatinib, 0.03; in test [3] it was -0.017. For the same target, the log2 fold change was -0.007 in [4], 0.029 in [5], 0.025 in the test with tipifarnib and 0.007 in the test with mubritinib.
For the target TM9SF4 (UniProt Q92544), the log2 fold change with bafetinib was 0.034; in [1] it was 0.252 (active); with nilotinib, 0.005; in test [2], 0.012; with dasatinib, 0.127; in [3], 0.037. For the same target, the log2 fold change in test [4] is -0.021; in test [5] it was 0.004; in the test with tipifarnib, -0.061; with mubritinib, 0.007.
On to TBCD (UniProt Q9BTW9), for which the log2 fold change with bafetinib is -0.064; in test [1], 0.029; with nilotinib, -0.101; in test [2] it was -0.078; with dasatinib, -0.086; in test [3], -0.025. The log2 fold change in [4] was 0.007; in test [5], 0.025; in the test with tipifarnib, -0.038; with mubritinib it was -0.039.
With SNX11 (UniProt Q9Y5W9), the log2 fold change in the test with bafetinib is -0.259; in test [1], 0.081; with nilotinib it was -0.033; in test [2], -0.108; with dasatinib, -0.022; in test [3] it was -0.44 (active). Moreover, the log2 fold change in [4] is 0.077; in [5] it was 0.002; with tipifarnib it was 0.178; with mubritinib, -0.015.
As to TFRC (UniProt P02786), the log2 fold change with bafetinib is -0.277 (active); in test [1], -0.038; with nilotinib, -0.005; in test [2], -0.043; in the test with dasatinib, 0.009; in test [3], -0.018. In addition, the log2 fold change is 0.012 in test [4], 0.027 in test [5], -0.004 in the test with tipifarnib and 0.052 with mubritinib.
As for SPINDOC (UniProt Q9BUA3), the log2 fold change was -0.149 with bafetinib; -0.031 in test [1]; 0.049 with nilotinib; -0.458 (active) in [2]; -0.105 in the test with dasatinib; -0.127 in test [3]. In addition, the log2 fold change in test [4] is -0.085; in test [5], -0.044; with tipifarnib it was 0.046; with mubritinib it was 0.04.
As to SLC9A6 isoform 2 (UniProt Q92581), the log2 fold change with bafetinib was -0.049; in test [1] it was 0.012; with nilotinib, 0.039; in test [2] it was 0.011; in the test with dasatinib, 0.017; in test [3] it was -0.002. Besides, the log2 fold change in [4] was -0.019; in test [5], 0.026; with tipifarnib, 0.047; in the test with mubritinib, 0.033.
Regarding TBC1D9B (UniProt Q66K14), the log2 fold change in the test with bafetinib was -0.262; in [1], -0.042; in the test with nilotinib, -0.055; in test [2] it was 0.053; in the test with dasatinib, -0.156; in test [3], -0.034. Besides, the log2 fold change is 0.07 in test [4], -0.06 in [5], 0.019 with tipifarnib and 0.203 with mubritinib.
Take SPECC1 (UniProt Q5M775): the log2 fold change with bafetinib is -0.102; in test [1], -0.1; with nilotinib, -0.108; in test [2] it was -0.133; in the test with dasatinib, -0.067; in test [3], 0.063. Besides, the log2 fold change in test [4] was -0.035; in [5] it was 0.089; with tipifarnib, 0.028; with mubritinib, 0.044.
Take SRI (UniProt P30626): the log2 fold change in the test with bafetinib is -0.001; in test [1] it was 0.062; with nilotinib, 0.017; in [2], 0.001; with dasatinib, 0.04; in test [3] it was -0.036. Moreover, the log2 fold change in test [4] was 0.113; in [5] it was 0.328; with tipifarnib, -0.072; with mubritinib, 0.01.
In the case of TIMM29 (UniProt Q9BSF4), the log2 fold change is -0.051 in the test with bafetinib; -0.077 in test [1]; -0.002 in the test with nilotinib; 0.069 in [2]; -0.031 with dasatinib; -0.039 in test [3]. Further, the log2 fold change in test [4] is -0.029; in test [5], 0.057; with tipifarnib, -0.046; in the test with mubritinib it was 0.064.
In the case of SYMPK (UniProt Q92797), the log2 fold change with bafetinib is -0.027; in [1] it was 0.036; in the test with nilotinib, -0.192; in test [2] it was -0.001; in the test with dasatinib, -0.156; in [3] it was 0.037. The log2 fold change in test [4] is -0.017; in test [5] it was -0.043; with tipifarnib, -0.152; with mubritinib, 0.015.
Consider SNRPB2 (UniProt P08579), for which the log2 fold change with bafetinib was -0.034; in test [1], -0.081; with nilotinib, 0.04; in test [2], 0.048; with dasatinib, 0.075; in test [3], 0.135. Besides, the log2 fold change in test [4] is -0.116; in [5], -0.025; in the test with tipifarnib, 0.084; in the test with mubritinib, 0.045.
